Experimental findings from PubChem BioAssay AID1851 (National Center for Advancing Translational Sciences (NCATS), 2009) are described below.

The campaign covered roughly 16,000 compounds. About 5,700 (36%) were called active. Not shown: some 24% with an inconclusive outcome. The call rests on the fitted dose curve; in most records, active means well fitted curve in the direction sought with a large enough effect; inconclusive means small, poorly fitted or top-dose-only effect, or effect the other way; inactive means no such curve, though single readings can be large or run the other way. The list shows a part of the results.
On the % scale 0 is the no-effect control and ±100 the full control effect.

In this assay the target is Cytochrome P450 1A2 (Homo sapiens) (UniProt P05177). The experiment in a line: Cytochrome panel assay with activity outcomes. Conditions: recombinant CYP, pro-luciferin dealkylation, luminescence, p450-cyp1a2; series mostly up to 57.1 µM; activity, negative = inhibition: at the top concentration.
Cytochrome P450 1A2 (Homo sapiens), sequence (P05177 whole entry, looked up): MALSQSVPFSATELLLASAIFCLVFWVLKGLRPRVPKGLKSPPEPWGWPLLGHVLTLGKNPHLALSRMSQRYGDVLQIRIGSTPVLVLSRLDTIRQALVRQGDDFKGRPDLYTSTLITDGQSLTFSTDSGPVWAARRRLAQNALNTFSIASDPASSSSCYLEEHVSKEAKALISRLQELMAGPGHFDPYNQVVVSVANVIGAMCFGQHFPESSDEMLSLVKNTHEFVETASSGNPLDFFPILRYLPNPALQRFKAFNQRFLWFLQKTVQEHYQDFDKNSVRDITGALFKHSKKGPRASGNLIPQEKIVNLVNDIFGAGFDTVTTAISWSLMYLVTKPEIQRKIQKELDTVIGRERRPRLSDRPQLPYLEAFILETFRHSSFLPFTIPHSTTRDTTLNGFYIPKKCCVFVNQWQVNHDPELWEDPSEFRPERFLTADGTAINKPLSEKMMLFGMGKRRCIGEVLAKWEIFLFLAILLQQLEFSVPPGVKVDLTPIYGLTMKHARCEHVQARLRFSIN
With `CS[C@]12C(=O)C[C@]3(C)[C@@H](CC[C@@]3(O)C(=O)CO)[C@@H]1CCC1=CC(=O)CC[C@]12C`, the activity, negative = inhibition is -24.3% [at 2.29 µM] (inactive).
For the compound `CCC(C)[C@H](NC(=O)Nc1ccc(Oc2ccccc2)cc1)C(=O)O` (some centres undefined), the “activity, negative = inhibition” value is -5.08% (inactive).
For the compound `Nc1ccc(S(=O)(=O)NCc2nccs2)cc1`, the activity, negative = inhibition is -10.5% [at 2.29 µM] (inactive).
For `O=c1cc(CF)[nH]c(=S)[nH]1`, the activity, negative = inhibition is -23.3% [at 11.4 µM] (inactive).
On the same count and under the same terms, to `COCC(=O)N1CCC2(CCCN(C(=O)Nc3ccc(OC)cc3)C2)CC1` belongs -12% (inactive); to `NC1=NC2(CCCCC2)N=C(Nc2ccc(F)cc2F)N1`, -15.7% (inactive).
The same measure, in the same setting: as for `COc1ccc(CNC(=O)/C=C/c2ccc(OCCCF)cc2)cc1`, the figure is -5.44% (inactive).
As for `COc1ccc(CCNC(=O)c2nnn(CC(=O)Nc3ccccc3C)c2N)cc1OC`, the “activity, negative = inhibition” value is -18.3% (inactive).
In the case of `CSc1ncnc2c1ncn2[C@@H]1O[C@@H](CO)[C@H](O)O[C@@H]1O`, the “activity, negative = inhibition” value was -5.22% [at 2.29 µM] (inactive).
Consider `NC(=O)NC(=O)Nc1ccccc1Cl`, for which the AC50 is 4470 nM (active).
For the compound `CN(C)/C=C/C(=O)c1ccc(Cl)cc1`, the AC50 is 4470 nM (active).
Regarding `CC(=O)OC[C@@H]1O[C@H](C/C=N\O[C@@H]2O[C@H](COC(C)=O)[C@@H](OC(C)=O)[C@H](OC(C)=O)[C@H]2OC(C)=O)C=C[C@@H]1OC(C)=O`, the “activity, negative = inhibition” value is -3.65% [at 11.4 µM] (inactive).
Still for that read-out and setting: as for `OCCSCc1ccccc1`, the figure is -13% [at 11.4 µM] (inactive).
As for `CSC1=N/C(=C\c2ccc3c(c2)OCO3)C(=O)S1`, the AC50 is 1000 nM (active).
On to `O=C(N/N=C/c1cccc(Oc2ccccc2)c1)c1cccc(Br)c1`, for which the AC50 was 891 nM (active).
On to `C=CC[C@@H]1C=C[C@@H](O/N=C(/C)CCC(=O)OC[C@@H]2O[C@H](C#Cc3ccccc3)C=C[C@@H]2Oc2ccc(C)cc2)[C@@H](CO)O1`, for which the activity, negative = inhibition is 4% [at 11.4 µM] (inactive).
Still for that read-out and setting: to `ClC(Cl)(Cl)C(N1CCN(c2ccccc2)CC1)N1CCN(c2ccccc2)CC1` belongs -14.9% [at 2.29 µM] (inactive).
On to `CC(=O)N1CCC[C@@]2(CCN(c3ncccn3)C2)C1`, for which the “activity, negative = inhibition” value is 6.47% (inactive).
On to `COc1cc(COc2cc(N)c(Cl)cc2C(=O)CCC2CCN(CCNS(C)(=O)=O)CC2)cc(OC)c1`, for which the “activity, negative = inhibition” value was -11.5% (inactive).
Take `O=C(O)[C@H]1C[C@H](C(=O)O)N1`: the “activity, negative = inhibition” value was -1.37% (inactive).
Still for that read-out and setting: as for `COc1ccc(NC(=O)c2cc3n(n2)C(C(F)(F)F)CC(c2ccc4c(c2)OCO4)N3)cc1OC` (centres undefined), the figure is -4.17% (inactive).
Turning to `O=C(O)Cc1ccc2ocnc2c1`, the “activity, negative = inhibition” value was 12.6% (inactive).
Same read-out and setting: as for `OCCCN=C1CCCCC1`, the figure is -9.6% [at 11.4 µM] (inactive).
With `O=C(c1ccccc1)c1cc(F)c(N2CCOCC2)cc1Cl`, the AC50 was 11200 nM (active).
As to `O=C(/C=C/c1cccc(Cl)c1)Nc1ccncc1`, the concentration at half-maximal activity (AC50) was 2000 nM (active).
As to `COc1ccc(CN[C@H](C)C(=O)O)cc1`, the activity, negative = inhibition is -2.04% [at 11.4 µM] (inactive).
For the compound `COc1ccc(S(=O)(=O)N2CCCN(CC(=O)Nc3ccc(OC)c(Cl)c3)CC2)cc1`, the AC50 is 1410 nM (active).
In the case of `CCOC(=O)N/N=C1/C[C@@H](O)[C@@H](O)[C@@H]2[C@@H]3C(=O)N(Cc4ccccc4)C(=O)[C@H]3CC[C@@H]12`, the “activity, negative = inhibition” value was -3.55% [at 11.4 µM] (inactive).
Turning to `O=C(CN(CC1CCCO1)C(=O)CNS(=O)(=O)c1ccc(Cl)cc1)NCCc1ccccc1` (centres undefined), the “activity, negative = inhibition” value was -20.7% (inactive).
On to `Cc1c2c(nc3ccccc13)-c1cccc(=O)n1C2`, for which the AC50 is 100 nM (active).
Take `CC(NC(=O)CCSc1nc(-c2ccco2)cc(C(F)(F)F)n1)c1ccccc1` (centres undefined): the AC50 is 12600 nM (active).
Turning to `COc1cc(NC(=O)Cc2c(C(=O)O)[nH]c3ccccc23)cc(OC)c1OC`, the “activity, negative = inhibition” value was -4.11% (inactive).
Regarding `O=C(/C=C\c1ccc(O)c(O)c1)OCCc1ccccc1`, the AC50 is 1000 nM (active).
Consider `CCNc1ncc2nc(CCc3ccccc3)c(=O)n(C)c2n1`, for which the AC50 is 2510 nM (active).
Take `CCN1/C(=C/c2ccc3cccc(C)c3[n+]2CC)Sc2ccccc21`: the AC50 was 14100 nM (active).
Turning to `COC(=O)[C@@H]1CC[C@H](C)[C@@H](c2ccc(C)cc2)N1C(=O)c1ccc(/C=N\O[C@@H](C)CN2CCCCc3nc(C)c(C)cc32)cc1`, the activity, negative = inhibition was -5.58% [at 11.4 µM] (inactive).
The same measure, in the same setting: as for `CN1c2ccccc2C(C)(C)C12C=Nc1c(cc(N3CCOCC3)c3ccccc13)O2` (centres undefined), the figure is -29.8% (inactive); as for `Nc1c(S(N)(=O)=O)cc(S(N)(=O)=O)cc1S(N)(=O)=O`, -11.6% [at 11.4 µM] (inactive).
Consider `C=CCn1c(SCc2ccc3c(c2)OCO3)nc2scc(-c3ccco3)c2c1=O`, for which the AC50 was 2510 nM (active).
Consider `CC(C)c1ccc(Cn2ccc3c4c(N)nc(NC5CC5)nc4ccc32)cc1`, for which the AC50 is 1580 nM (active).
`C[C@@H]1/C=C\CC(=O)OC[C@H](C)C(=O)N2CCC[C@@H]2C(=O)OC1`: the activity, negative = inhibition is -1.21% [at 11.4 µM] (inactive).
`O=C(NN=C1c2ccccc2-c2ccccc21)c1ccccn1`: the AC50 was 501 nM (active).
Still for that read-out and setting: to `Cc1cccn2c(/C=N/OCc3cccc(F)c3)c(-c3ccc(Cl)cc3)nc12` belongs 2000 nM (active).
Same read-out and setting: to `COc1ccc(-c2nnc(-c3cccnc3)o2)cc1` belongs 12600 nM (active).
As for `O=S(=O)(CC(O)COc1ccccc1Cl)c1ccccc1` (centres undefined), the AC50 is 22400 nM (active).
For the compound `O=C(Nc1ccc(Cl)cc1)OCCn1nnnc1C(c1ccccc1Cl)N1CCOCC1` (centres undefined), the AC50 was 15800 nM (active).
Turning to `Cc1cc(NC(=O)CSc2nc3ccsc3c(=O)n2CCCCC(=O)O)no1`, the “activity, negative = inhibition” value was -3.12% (inactive).
Still for that read-out and setting: as for `COC(=O)C/C=C\[C@@H](C)[C@@H](/C=N\O[C@@H](C)c1cn([C@H]2COC[C@H]2O)nn1)OC`, the figure is 9.97% [at 11.4 µM] (inactive).
`Nc1nc2ncc(CNc3ccc(C(=O)N[C@@H](CCC(=O)O)C(=O)O)cc3)nc2c(=O)[nH]1`: the activity, negative = inhibition is -5.34% [at 25.6 µM] (inactive).
